# Measurements from ChEMBL document CHEMBL3988442, “University of Dundee, Small-Polar-MMV Screening Library” (2021).
# For some assays here: Measured potencies and affinities stand elsewhere.
# Key:
# Parameters in all cases: scale not given: direction of the effect not stated beside the values
# [1] = biological target: Protein translocase subunit SecA (Escherichia coli (strain K12)) (UniProt P10408); assay: Assay to Identify E. coli SecA ATPase Inhibitors; assay type: functional; details: 30 µM
# Sequence of Protein translocase subunit SecA (Escherichia coli (strain K12)) (P10408 whole entry): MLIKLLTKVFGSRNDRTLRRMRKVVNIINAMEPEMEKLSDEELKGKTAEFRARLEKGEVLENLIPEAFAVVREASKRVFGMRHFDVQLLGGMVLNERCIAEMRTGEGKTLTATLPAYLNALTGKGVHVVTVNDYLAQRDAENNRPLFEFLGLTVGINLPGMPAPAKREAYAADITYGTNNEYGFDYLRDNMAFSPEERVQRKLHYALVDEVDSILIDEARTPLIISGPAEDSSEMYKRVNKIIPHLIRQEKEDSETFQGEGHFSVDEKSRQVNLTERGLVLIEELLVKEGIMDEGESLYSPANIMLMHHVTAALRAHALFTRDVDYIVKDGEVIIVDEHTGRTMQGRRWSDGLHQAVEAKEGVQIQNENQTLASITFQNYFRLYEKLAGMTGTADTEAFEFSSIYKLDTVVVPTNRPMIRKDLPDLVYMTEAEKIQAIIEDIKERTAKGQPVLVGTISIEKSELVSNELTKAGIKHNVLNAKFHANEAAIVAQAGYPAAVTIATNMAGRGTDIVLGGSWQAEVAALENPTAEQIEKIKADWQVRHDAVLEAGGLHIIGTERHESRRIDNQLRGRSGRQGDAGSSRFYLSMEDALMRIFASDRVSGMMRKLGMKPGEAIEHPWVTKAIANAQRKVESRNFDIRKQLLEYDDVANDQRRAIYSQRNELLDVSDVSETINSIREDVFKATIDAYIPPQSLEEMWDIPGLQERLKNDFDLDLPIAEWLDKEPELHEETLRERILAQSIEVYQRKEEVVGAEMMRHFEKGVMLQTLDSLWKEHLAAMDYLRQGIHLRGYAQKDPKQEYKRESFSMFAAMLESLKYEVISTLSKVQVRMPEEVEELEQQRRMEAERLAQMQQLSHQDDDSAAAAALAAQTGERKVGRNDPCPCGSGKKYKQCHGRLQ
# [2] = biological target: T1, Ubiquitin-activating enzyme e1, putative (Leishmania donovani (strain BPK282A1)) (UniProt E9BSI1); assay: Leishmania donovani Ubiquitin Activating Enzyme (LdE1); assay type: functional; details: 30 µM
# T1 sequence (whole entry): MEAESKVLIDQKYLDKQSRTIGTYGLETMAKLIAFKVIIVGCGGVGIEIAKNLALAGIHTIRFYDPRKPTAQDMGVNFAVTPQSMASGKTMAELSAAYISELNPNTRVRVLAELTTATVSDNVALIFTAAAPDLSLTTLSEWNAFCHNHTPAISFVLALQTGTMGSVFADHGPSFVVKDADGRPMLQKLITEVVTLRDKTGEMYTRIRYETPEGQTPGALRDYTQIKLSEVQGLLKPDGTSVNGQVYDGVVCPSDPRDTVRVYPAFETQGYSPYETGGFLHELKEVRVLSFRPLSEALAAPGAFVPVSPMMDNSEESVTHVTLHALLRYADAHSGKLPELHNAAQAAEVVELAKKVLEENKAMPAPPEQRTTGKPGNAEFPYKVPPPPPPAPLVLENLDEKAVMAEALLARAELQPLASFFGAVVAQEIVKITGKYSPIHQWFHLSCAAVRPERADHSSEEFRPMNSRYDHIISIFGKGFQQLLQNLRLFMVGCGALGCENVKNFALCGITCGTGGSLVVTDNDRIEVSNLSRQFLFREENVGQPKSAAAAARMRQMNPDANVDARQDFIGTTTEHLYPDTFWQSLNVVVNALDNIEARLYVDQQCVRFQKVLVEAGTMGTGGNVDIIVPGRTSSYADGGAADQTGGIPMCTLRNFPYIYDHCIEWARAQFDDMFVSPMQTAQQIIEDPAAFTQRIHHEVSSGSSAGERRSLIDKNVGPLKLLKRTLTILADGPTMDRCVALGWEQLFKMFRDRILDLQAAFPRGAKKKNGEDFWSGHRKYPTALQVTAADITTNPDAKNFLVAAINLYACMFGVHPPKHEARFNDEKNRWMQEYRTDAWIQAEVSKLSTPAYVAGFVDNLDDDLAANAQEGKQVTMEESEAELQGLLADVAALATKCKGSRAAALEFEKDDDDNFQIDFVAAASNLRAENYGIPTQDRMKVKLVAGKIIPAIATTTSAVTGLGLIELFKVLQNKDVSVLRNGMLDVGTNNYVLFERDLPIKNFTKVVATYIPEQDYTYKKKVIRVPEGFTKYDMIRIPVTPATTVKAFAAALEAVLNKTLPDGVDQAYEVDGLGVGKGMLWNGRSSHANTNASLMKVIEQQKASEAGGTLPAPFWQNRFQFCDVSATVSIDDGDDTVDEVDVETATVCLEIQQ
# [3] = biological target: AMP-activated protein kinase, AMPK (Homo sapiens) (UniProt P54646+O43741+P54619+Q9UGJ0+Q9Y478+Q13131+Q9UGI9); assay: AMP-dependent Kinase enzyme assay. An in vitro enzyme assay that detects ADP turnover that is directly proportional to AMPK activity. This uses naive AMPK that is activated during the assay with MK-8722; assay type: functional; details: 30 µM
# [4] = biological target: Sialic acid-binding Ig-like lectin 9 (Homo sapiens) (UniProt Q9Y336); assay: Hs-Siglec9 ALPHAscreen SOP 20170721; details: 10 µM
# Sequence of Sialic acid-binding Ig-like lectin 9 (Homo sapiens) (Q9Y336 whole entry): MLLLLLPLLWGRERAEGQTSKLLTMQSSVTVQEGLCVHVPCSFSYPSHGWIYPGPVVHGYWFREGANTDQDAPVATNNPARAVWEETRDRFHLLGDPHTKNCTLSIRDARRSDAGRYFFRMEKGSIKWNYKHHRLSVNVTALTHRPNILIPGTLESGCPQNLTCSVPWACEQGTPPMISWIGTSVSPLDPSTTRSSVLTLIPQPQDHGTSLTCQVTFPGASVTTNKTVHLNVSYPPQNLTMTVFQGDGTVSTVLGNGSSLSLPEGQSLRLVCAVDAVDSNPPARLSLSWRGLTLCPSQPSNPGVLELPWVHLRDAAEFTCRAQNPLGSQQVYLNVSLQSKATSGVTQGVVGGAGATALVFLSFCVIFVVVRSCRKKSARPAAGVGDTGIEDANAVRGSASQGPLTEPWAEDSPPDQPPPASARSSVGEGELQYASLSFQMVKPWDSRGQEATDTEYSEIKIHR
# Trypanosoma cruzi = assay: Trypanosoma cruzi phosphomannomutase and mannose-1-phosphate guanylyltransferase assay; assay type: functional; details: 10 µM
# [5] = biological target: T2, Arginase-2, mitochondrial (Homo sapiens) (UniProt P78540); assay: in vitro enzyme assay to detect the production of urea directly proportional to the activity of Arginase II; assay type: functional; details: 33.3 µM; note: in the data most compounds retested in dose-response had high values
# T2 sequence (whole entry): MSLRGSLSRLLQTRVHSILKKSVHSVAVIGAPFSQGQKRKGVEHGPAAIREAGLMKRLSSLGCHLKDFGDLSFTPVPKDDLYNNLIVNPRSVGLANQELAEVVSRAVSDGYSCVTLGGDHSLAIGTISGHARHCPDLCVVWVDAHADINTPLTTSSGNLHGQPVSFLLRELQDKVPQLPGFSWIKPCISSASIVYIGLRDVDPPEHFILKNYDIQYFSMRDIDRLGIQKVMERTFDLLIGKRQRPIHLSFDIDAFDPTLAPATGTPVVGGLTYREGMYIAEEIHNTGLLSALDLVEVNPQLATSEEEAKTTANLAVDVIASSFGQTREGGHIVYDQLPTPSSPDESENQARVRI
# [6] = biological target: T3, Proteasome subunit beta (Trypanosoma cruzi) (UniProt O96673); assay: Trypanosoma cruzi proteasome chymotrypsin-like activity (TcProtChymo) assay.; note: in the data most compounds retested in dose-response had high values; assay type: functional; details: 9.37 µM
# T3 sequence (whole entry): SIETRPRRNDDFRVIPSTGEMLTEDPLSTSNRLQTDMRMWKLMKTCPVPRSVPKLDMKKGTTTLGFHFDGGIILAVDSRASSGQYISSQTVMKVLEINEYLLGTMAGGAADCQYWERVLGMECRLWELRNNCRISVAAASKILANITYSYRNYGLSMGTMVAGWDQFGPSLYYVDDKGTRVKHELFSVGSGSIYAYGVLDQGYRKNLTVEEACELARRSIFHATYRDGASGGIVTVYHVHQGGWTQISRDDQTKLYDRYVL
# Homo sapiens = species: Homo sapiens; assay: To identify inhibition of the IFN signalling (Jak-Stat) pathway via expression of an eGFP reporter gene under the control of an IFN-stimulated response element (ISRE) containing MxA promoter.; assay type: functional; details: 30 µM
# [7] = biological target: T4, Tyrosyl-tRNA synthetase, putative (Trypanosoma cruzi (strain CL Brener)) (UniProt Q4DSP6); assay: Trypanosoma cruzi tyrosyl tRNA synthetase (TcYRS) _High Tyrosine SOP; assay type: functional; details: 30 µM; note: in the data most compounds retested in dose-response had high values
# T4 sequence (whole entry): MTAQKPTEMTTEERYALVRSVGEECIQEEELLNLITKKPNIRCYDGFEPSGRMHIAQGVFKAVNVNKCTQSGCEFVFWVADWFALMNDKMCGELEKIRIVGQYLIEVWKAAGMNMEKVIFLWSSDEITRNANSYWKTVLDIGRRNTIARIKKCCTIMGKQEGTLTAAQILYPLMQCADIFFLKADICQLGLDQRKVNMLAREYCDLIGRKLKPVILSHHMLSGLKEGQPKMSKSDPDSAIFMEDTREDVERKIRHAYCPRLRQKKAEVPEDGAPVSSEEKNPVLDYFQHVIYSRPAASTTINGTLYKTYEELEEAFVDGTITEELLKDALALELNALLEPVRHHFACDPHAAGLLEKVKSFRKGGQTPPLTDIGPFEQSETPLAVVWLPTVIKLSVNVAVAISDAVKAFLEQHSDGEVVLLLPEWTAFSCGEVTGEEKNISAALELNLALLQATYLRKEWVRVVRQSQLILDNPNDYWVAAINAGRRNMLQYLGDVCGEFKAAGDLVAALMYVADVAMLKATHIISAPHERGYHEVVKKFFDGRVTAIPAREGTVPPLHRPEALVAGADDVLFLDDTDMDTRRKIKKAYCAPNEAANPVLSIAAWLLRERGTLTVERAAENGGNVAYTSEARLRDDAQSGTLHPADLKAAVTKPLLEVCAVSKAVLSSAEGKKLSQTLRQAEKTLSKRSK
# [8] = biological target: T4, Tyrosyl-tRNA synthetase, putative (Trypanosoma cruzi (strain CL Brener)); assay: Trypanosoma cruzi tyrosyl tRNA synthetase (TcYRS) SOP; assay type: functional; details: 30 µM
# [9] = biological target: Chromo domain-containing protein 1 (Saccharomyces cerevisiae (strain ATCC 204508 / S288c) (Baker's yeast)) (UniProt P32657); assay: ScCHD-1 Enzyme Inhibition Assay; assay type: functional; details: 30 µM; note: in the data most compounds retested in dose-response had high values
# Sequence of Chromo domain-containing protein 1 (Saccharomyces cerevisiae (strain ATCC 204508 / S288c) (Baker's yeast)) (P32657 whole entry, the tested form may be a part): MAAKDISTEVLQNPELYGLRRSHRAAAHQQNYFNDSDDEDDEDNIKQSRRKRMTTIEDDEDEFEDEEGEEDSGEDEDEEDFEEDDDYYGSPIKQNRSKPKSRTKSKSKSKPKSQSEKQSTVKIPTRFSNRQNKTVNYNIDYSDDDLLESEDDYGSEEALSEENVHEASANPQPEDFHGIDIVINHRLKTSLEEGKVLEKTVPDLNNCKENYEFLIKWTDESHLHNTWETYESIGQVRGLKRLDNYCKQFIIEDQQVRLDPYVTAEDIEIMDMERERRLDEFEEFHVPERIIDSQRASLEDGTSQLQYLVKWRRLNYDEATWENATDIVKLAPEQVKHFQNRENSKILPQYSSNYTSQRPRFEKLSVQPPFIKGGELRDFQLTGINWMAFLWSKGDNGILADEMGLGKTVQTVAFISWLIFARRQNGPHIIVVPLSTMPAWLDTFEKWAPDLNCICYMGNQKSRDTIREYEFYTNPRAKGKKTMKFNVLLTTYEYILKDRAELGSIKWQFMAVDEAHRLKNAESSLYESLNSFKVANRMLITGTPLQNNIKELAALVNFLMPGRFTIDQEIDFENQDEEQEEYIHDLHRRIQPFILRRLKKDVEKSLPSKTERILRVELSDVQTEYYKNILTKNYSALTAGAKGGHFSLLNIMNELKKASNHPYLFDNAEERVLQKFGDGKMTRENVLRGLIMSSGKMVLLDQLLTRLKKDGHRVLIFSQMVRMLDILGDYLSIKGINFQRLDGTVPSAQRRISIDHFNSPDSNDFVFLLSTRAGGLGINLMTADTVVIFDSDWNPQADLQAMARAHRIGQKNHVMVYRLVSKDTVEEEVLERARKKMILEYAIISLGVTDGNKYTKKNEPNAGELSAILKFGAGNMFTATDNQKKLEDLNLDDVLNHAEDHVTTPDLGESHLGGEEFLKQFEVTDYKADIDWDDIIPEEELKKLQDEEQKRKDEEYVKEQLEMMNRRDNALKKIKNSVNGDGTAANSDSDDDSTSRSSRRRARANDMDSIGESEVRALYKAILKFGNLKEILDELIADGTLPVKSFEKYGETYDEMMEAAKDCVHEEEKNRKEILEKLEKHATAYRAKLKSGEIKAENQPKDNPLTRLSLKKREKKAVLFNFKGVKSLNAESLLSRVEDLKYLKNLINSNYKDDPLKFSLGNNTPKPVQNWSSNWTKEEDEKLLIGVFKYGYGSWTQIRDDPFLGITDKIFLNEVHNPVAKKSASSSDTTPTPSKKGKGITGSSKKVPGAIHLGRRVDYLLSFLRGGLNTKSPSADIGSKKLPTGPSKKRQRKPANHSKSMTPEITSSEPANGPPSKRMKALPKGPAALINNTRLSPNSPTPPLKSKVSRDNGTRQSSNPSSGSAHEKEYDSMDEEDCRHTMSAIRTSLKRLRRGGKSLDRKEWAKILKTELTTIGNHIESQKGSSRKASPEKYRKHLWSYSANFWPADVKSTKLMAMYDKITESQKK
SMILES,Percent Effect [1],Percent Effect [2],Percent Effect [3],Percent Effect [4],Percent Effect (Trypanosoma cruzi),Percent Effect [5],Percent Effect [6],Percent Effect (Homo sapiens),Percent Effect [7],Percent Effect [8],Percent Effect [9]
O=C(c1ccoc1)N1CCC2(CC1)C(=O)Nc1ccccc12,-2.34%,16.2%,-9.89%,3.61%,2.44%,6.2%,5.06%,37.9%,8.6%,18.5%,-8.75%
Cc1ccc(NC2CCN(C(=O)Cc3csc(C)n3)CC2)nn1,-0.935%,21.6%,-5.18%,-3.82%,-8.02%,1.2%,18.6%,4.91%,7.39%,16.1%,-4.45%
Cn1ccnc1CN1CCCC(Cc2ccccn2)C1 (configuration not stated),-7.44%,20.3%,-4.84%,1.21%,4.94%,-2.55%,13.6%,1.89%,4.3%,16.9%,-20.2%
CN(Cc1cncnc1)Cc1cn2c(n1)CN(C1CCOC1)CC2 (configuration not stated),-2.37%,5.33%,-0.62%,5.52%,-2.51%,-21.7%,8.38%,8.32%,5.21%,12.5%,-5.82%
CCNC(=O)CCc1c(C)nc2cc(O)nn2c1C,-0.575%,15.6%,-428%,4.55%,5.43%,4.63%,16.9%,23.5%,2.91%,12.2%,-8.86%
CN(C)CC1(O)CCN(S(=O)(=O)c2ccc(F)c(F)c2)C1 (configuration not stated),-6.44%,23%,-0.681%,-1.29%,5.34%,-3.48%,20.9%,1.49%,3.23%,6.49%,-21.7%
Cc1ccc(C(=O)NS(=O)(=O)c2cccc3cnccc23)c(=O)[nH]1,-5.08%,13.5%,-0.0909%,7.48%,0.65%,1.66%,6.64%,13%,6.93%,15.8%,2.35%
CN(C)CC(=O)N1Cc2nc(C(=O)NCc3ccncc3)oc2C1,-0.101%,13.3%,-4.75%,4%,3.86%,-49.3%,14.4%,-9.53%,0%,20%,-6.75%
CCc1nnc2n1CCN(CC(=O)Nc1cc(C(C)(C)C)nn1C)C2,-1.62%,5.26%,1.91%,0.565%,-3.38%,4.6%,2.17%,2.83%,3.43%,9.76%,2.88%
Cc1cc(C(=O)N2CCCC(c3noc(C)n3)C2)[nH]n1 (configuration not stated),-10.3%,15.2%,-4.15%,16.6%,10.3%,-3.04%,-2.21%,12.9%,8.37%,21.5%,-9.72%
COCCCC1CCCN(C(=O)CCc2cc(O)no2)C1 (configuration not stated),0.503%,4.17%,-6.36%,2.98%,1.46%,13.2%,18.2%,12.3%,8.42%,15.4%,-2.19%
COc1cc(CNCc2ccc(C(C)O)cc2)cc2c1OCO2 (configuration not stated),-4.95%,18.9%,2.1%,10.4%,8.45%,0.185%,20.8%,15.6%,9.9%,28.1%,-9.5%
Cc1cccc(NC(=O)[C@@H]2CCCN2CC(=O)N2CCCCCC2)n1,-4.79%,16%,-8.35%,23.6%,5.75%,34.4%,14.8%,-1.75%,4.92%,16.1%,-6.64%
CCN(C(=O)Nc1cccnc1OC)C1CC1,-6.66%,15.6%,-6.43%,15.2%,5.24%,-3.2%,7.6%,5.42%,4.85%,19.5%,-9.65%
Cc1ccc(CN2CCCn3nnc(COCC4CC4)c3C2)s1,0.823%,16%,9.89%,-6.88%,-2.76%,-11%,6.96%,12.7%,5.32%,11.5%,-3.12%
N#Cc1ccc(S(=O)(=O)NC(=O)C2CC2)c(C(F)(F)F)c1,-6.08%,21.6%,-10.9%,20.8%,4.81%,-6.41%,6.49%,7.08%,6.4%,23.5%,-7.62%
CNCC(=O)N1CC(c2cc(Nc3ncccn3)nc(C)n2)C1,0.103%,10.7%,6.11%,-7.15%,-4.33%,-1.63%,8.9%,13.8%,10.6%,16.7%,-1.56%
O=C(Nc1ccccc1)c1nn(C2CCS(=O)(=O)C2)c2c1CCCC2 (configuration not stated),-4.15%,5.26%,5.68%,0.438%,-1.07%,-2.37%,10.3%,8.39%,1.06%,10.4%,-4.11%
CNCC(=O)N1CCC(c2ccnc(Nc3ccc(C)cn3)n2)C1 (configuration not stated),-7.25%,17.6%,1.51%,1.04%,2.37%,-4.87%,17.9%,-13.7%,8.6%,19.5%,-16.1%
CN1CCOC(CNCCc2ccccn2)C1 (configuration not stated),-2.22%,20.2%,-8.39%,-6.71%,-3.31%,5.7%,5.32%,16.5%,8.37%,16.5%,-2.67%
Cc1c(C)n(Cc2ccncc2)c2nc3c(c(N)c12)CCCCC3,-2.06%,6.67%,9.29%,1.27%,9.43%,-1.94%,15.3%,43.7%,3.17%,12.8%,-10.9%
CNc1cc2c(nn1)CCN(C(=O)c1ccoc1)C2,-0.747%,7.79%,7.77%,-6.29%,-1.27%,4%,16.6%,27%,1.91%,-25.9%,-15%
